Source: PubChem BioAssay (Tox21)
Inconclusive results are not listed. Calls of active or inactive are those of the source. Calls follow the shape of the dose curve; as a rule, active = well fitted cell-killing curve with a large enough effect in the repeat runs; inconclusive = weak or mixed curves, or effect the other way; inactive = no such curve, though single readings can be large or run the other way.
% is scaled to controls: 0 for no effect and ±100 for the full control effect; potency is read from the fitted curve at half-maximal effect.

Assay: qHTS assay to identify small molecule antagonists of the progesterone receptor (PR) signaling pathway - cell viability counter screen (AID 1346798); also: nearly all actives have a fitted effect of over 50% in size
Settings: PR-UAS-bla HEK293T viability, CellTiter-Glo luminescence, 16 h; series mostly up to 92.4 µM; activity change, negative = cytotoxicity: at the top concentration
Description: National Center for Advancing Translational Sciences [NCATS]
NIH Chemical Genomics Center [NCGC]
U.S. Environmental Protection Agency [EPA]
National Institutes of Environmental Health Sciences [NIEHS]
National Toxicology Program [NTP]
U.S. Food and Drug Administration [FDA]
Progesterone receptor (PR), a nuclear hormone receptor, plays an important role in development, metabolic homeostasis and reproduction. It is activated by the steroid hormone progesterone. Endocrine disrupting chemicals (EDCs) and their interactions with steroid hormone receptors like PR causes disruption of normal endocrine function. To identify the compounds that inhibit PR signaling, a PR-UAS-bla GripTite cell line i.e. PR-UAS-bla HEK293T (Invitrogen, Carlsbad, CA, USA) containing a beta-lactamase reporter gene under the control of an UAS response element was used to screen Tox21 10K compound library. The cytotoxicity of the Tox21 compound library against the PR-bla cell line was tested in parallel by measuring the cell viability using CellTiter-Glo assay in the same wells.
Tox21 Assay Protocol Summary:
PR-UAS-bla HEK293T cells were dispensed at 3,000 cells/4 uL of assay medium containing 2% charcoal stripped FBS per well into black wall/clear-bottom 1536-well plates using a Multidrop Combi (ThermoFisher Scientific, Waltham, MA) dispenser. After the assay plates were incubated at a 37C and 5% CO2 for 4 hr, 23 nL of compounds dissolved in DMSO, positive controls or DMSO only was transferred to the assay plate by a Pintool station (Kalypsys, San Diego, CA), followed by addition of 1 uL of R5020 in assay medium using a Flying Reagent Dispenser (FRD, Aurora Discovery, San Diego, CA). The plates were incubated at 37C and 5% CO2 for 16 hr. Then 1 uL of LiveBLAzer B/G FRET substrate was added using a Flying Reagent Dispenser, the plates were incubated at room temperature for 2 hours, and fluorescence intensity was measured by an Envision plate reader (PerkinElmer, Shelton, CT). For cell viability readout that measures cytotoxicity, 4 uL/well of CellTiter-Glo reagent was added into the assay plates using a FRD. After 30 min incubation at room temperature, the luminescence intensity in the plates was measured using a ViewLux (PerkinElmer) plate reader.
With Clc1ccc(-c2ccc(Cl)c(Cl)c2Cl)c(Cl)c1Cl the Potency was 23.2 µM (active). For CN(C)CCc1c[nH]c2ccc(O)cc12, the Potency was 42.3 µM (active). For CCCCOCN(C(=O)CCl)c1c(CC)cccc1CC, the “activity change, negative = cytotoxicity” value was 3.03% (inactive). For COc1ccc(/C(=C/C(=O)N2CCOCC2)c2ccc(Cl)cc2)cc1OC, the “activity change, negative = cytotoxicity” value was -14.3% (inactive). In the case of Fc1cccc(Cl)c1CCl, the “activity change, negative = cytotoxicity” value was 1.27% (inactive). With CCCCN(CCCC)C(=S)[S-].CCCCN(CCCC)C(=S)[S-].[Zn+2] the Potency was 43.2 µM (active). With N#Cc1ccccc1Cl the “activity change, negative = cytotoxicity” value was 2.61% (inactive). For CC(=O)c1ccc(-c2ccccc2)cc1, the “activity change, negative = cytotoxicity” value was 15.6% (inactive). With CCCCCCCCCCCCCCC(Br)C(=O)O (stereo not given) the “activity change, negative = cytotoxicity” value was -3.8% (inactive). For ClC1=C(Cl)[C@]2(Cl)[C@@H]3[C@@H](Cl)[C@H](Cl)C[C@@H]3[C@@]1(Cl)C2(Cl)Cl, the “activity change, negative = cytotoxicity” value was -8.33% (inactive). With N#Cc1ccc(O)cc1 the “activity change, negative = cytotoxicity” value was -6.19% (inactive). For ClC(Cl)=C(c1ccc(Cl)cc1)c1ccc(Cl)cc1, the Potency was “inactive”. With CC1(C)C(/C=C(\Cl)C(F)(F)F)C1C(=O)OC(C#N)c1cccc(Oc2ccccc2)c1 (stereo not given) the “activity change, negative = cytotoxicity” value was 3.98% (inactive). For N#CNC#N, the “activity change, negative = cytotoxicity” value was -2.16% (inactive). With CCOP(=S)(OCC)OC(Cl)C(Cl)(Cl)Cl (stereo not given) the “activity change, negative = cytotoxicity” value was -3.22% (inactive). In the case of [Cl][Sb]([Cl])[Cl], the “activity change, negative = cytotoxicity” value was -21.2% (inactive). For O=C(Cl)c1ccc(Cl)cc1, the “activity change, negative = cytotoxicity” value was -0.586% (inactive). With C[C@H]1CC[C@@H]2[C@@H](C)[C@H]3[C@H](C[C@H]4[C@@H]5CC=C6CC(O[C@@H]7O[C@H](CO)[C@H](O)[C@H](O[C@@H]8O[C@H](CO)[C@@H](O)[C@H](O)[C@H]8O)[C@H]7O[C@H]7O[C@@H](C)[C@H](O)[C@@H](O)[C@H]7O)CC[C@]6(C)[C@H]5CC[C@]34C)N2C1 (stereo not given in full) the Potency was 31.6 µM (active). In the case of Oc1cc(Cl)c(Cl)c(Cl)c1, the “activity change, negative = cytotoxicity” value was -25.7% (inactive). With Oc1ccccc1Br the “activity change, negative = cytotoxicity” value was -1.89% (inactive). For CCOCn1c(-c2ccc(Cl)cc2)c(C#N)c(Br)c1C(F)(F)F, the Potency was 12.2 µM (active). With COC12CC[C@@]3(C[C@@H]1C(C)(O)C(C)(C)C)[C@H]1Cc4ccc(O)c5c4[C@@]3(CCN1CC1CC1)[C@H]2O5 (stereo not given in full) the Potency was 43 µM (active). For CCCCCCCCCCBr, the “activity change, negative = cytotoxicity” value was -2.8% (inactive). In the case of CC(=O)C(Cl)(Cl)Cl, the “activity change, negative = cytotoxicity” value was 6.85% (inactive). In the case of C[CH2][Hg][N]1C(=O)C2C(C1=O)C1(Cl)C(Cl)=C(Cl)C2(Cl)C1(Cl)Cl (stereo not given), the Potency was 14.6 µM (active). With COP(=O)(OC)SCn1c(=O)oc2cc(Cl)cnc21 the “activity change, negative = cytotoxicity” value was -10.1% (inactive). With COc1cccc2c1C(=O)c1c(O)c3c(c(O)c1C2=O)C[C@@](O)(C(=O)CO)CC3OC1CC(N2CCOC(OC)C2)C(O)C(C)O1 (stereo not given in full) the Potency was 0.266 µM (active). In the case of CCOC(=O)C1(c2ccccc2)CCN(CCC(C#N)(c2ccccc2)c2ccccc2)CC1, the “activity change, negative = cytotoxicity” value was 5.44% [at 42.5 µM] (inactive). With COP(N)(=S)OC the “activity change, negative = cytotoxicity” value was -1.73% (inactive). In the case of N#CCCSCCC#N, the “activity change, negative = cytotoxicity” value was -3.73% (inactive). In the case of CSCCCN=C=S, the “activity change, negative = cytotoxicity” value was -9.68% (inactive). In the case of COS(=O)(=O)c1ccc(C)cc1, the “activity change, negative = cytotoxicity” value was -0.222% (inactive). In the case of CC(C)OS(C)(=O)=O, the “activity change, negative = cytotoxicity” value was -0.69% (inactive). In the case of Clc1ccc(CSC(Cn2ccnc2)c2ccc(Cl)cc2Cl)cc1 (stereo not given), the Potency was 6.68 µM (active). For C1CCC2CCCCC2C1 (stereo not given), the “activity change, negative = cytotoxicity” value was -1.5% (inactive). With COc1cc(N)c(Cl)cc1C(=O)NC1CN2CCC1CC2 (stereo not given) the “activity change, negative = cytotoxicity” value was -6.22% [at 42.5 µM] (inactive). In the case of CN(CCCC(O)c1cccnc1)N=O (stereo not given), the “activity change, negative = cytotoxicity” value was -9.66% (inactive). For Oc1ccc(C2(c3ccc(O)cc3)c3ccccc3-c3ccccc32)cc1, the Potency was 48.6 µM (active). With Oc1ccc(I)cc1 the “activity change, negative = cytotoxicity” value was -17.8% (inactive). In the case of ClCc1ccccc1CCl, the “activity change, negative = cytotoxicity” value was 0.489% (inactive).
